In PubChem BioAssay (NCI):
Several values for one entry are separate records, joined by “and”; a condition that tells them apart may be missing. Equal entries are not always repeated. Compounds without any hit were thinned out: in the full panel of roughly 83,000, 20% have a hit.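 Plates (96-well) were seeded with cells, treated with compound at one concentration, and incubated for 48 hours before percent growth was determined.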 Activity calls are given as the source filed them. Rule for the calls: active = growth percent below 10; inactive = the rest.

Key:
Experiment in all cases: NCI-60 one-dose screen, 48 h (100 = growth as untreated, 0 = no growth, -100 = all killed)
Settings in all cases: 10 µM unless noted
HCT-15 colon = tested on: HCT-15 colon
HT29 colon = tested on: HT29 colon
SNB-75 CNS = tested on: SNB-75 CNS
SNB-19 CNS = tested on: SNB-19 CNS
U251 CNS = tested on: U251 CNS
PC-3 prostate = tested on: PC-3 prostate
SK-MEL-5 melanoma = tested on: SK-MEL-5 melanoma
UACC-62 melanoma = tested on: UACC-62 melanoma
LOX IMVI melanoma = tested on: LOX IMVI melanoma
SK-MEL-28 melanoma = tested on: SK-MEL-28 melanoma

Compound	growth (HCT-15 colon)	growth (HT29 colon)	growth (SNB-75 CNS)	growth (SNB-19 CNS)	growth (U251 CNS)	growth (PC-3 prostate)	growth (SK-MEL-5 melanoma)	growth (UACC-62 melanoma)	growth (LOX IMVI melanoma)	growth (SK-MEL-28 melanoma)
NC(=O)c1c(NC(=O)/C=C/c2cccs2)sc2c1CCC(=O)C2	13.1% (inactive)	15.8% (inactive)	56.5% (inactive)	64.5% (inactive)	22.2% (inactive)	13.4% (inactive)	24.4% (inactive)	16.9% (inactive)	18.4% (inactive)	41.8% (inactive)
COc1ccc(/C=C2\COc3ccc(O)c(O)c3C2=O)c(OC)c1OC	1.33% (active)	44.7% (inactive)	37.9% (inactive)	28.2% (inactive)	14.4% (inactive)	36.8% (inactive)	35.5% (inactive)	-56.9% (active)	0.166% (active)	58% (inactive)
COCCOc1cc2ncnc(N3CCN(S(=O)(=O)c4ccccc4Cl)CC3)c2cc1OCCOC	52.3% (inactive)	81.8% (inactive)	88.2% (inactive)	86.1% (inactive)	90.1% (inactive)	71.2% (inactive)	58.8% (inactive)	61% (inactive)	83.1% (inactive)	82.8% (inactive)
O=C(CCCOc1ccc(Br)cc1)Nc1ncc(Cc2ccc(F)cc2)s1	38.6% (inactive)	49.1% (inactive)	55% (inactive)	76.5% (inactive)	80.4% (inactive)	72.9% (inactive)	68.8% (inactive)	50.2% (inactive)	64.6% (inactive)	76.8% (inactive)
COc1ccc(C/C(C)=C(\c2ccc(O)cc2)c2ccc(OCCCN(C)C)cc2)cc1	89.7% (inactive)	77.6% (inactive)	84.1% (inactive)	100% (inactive)	80.5% (inactive)	83.4% (inactive)	98.4% (inactive)	108% (inactive)	88.9% (inactive)	112% (inactive)
CCOC(=O)c1nnn(Cc2cc(=O)oc3c2ccc2ccccc23)c1C	104% (inactive)	96.7% (inactive)	91.6% (inactive)	98.2% (inactive)	104% (inactive)	89.2% (inactive)	101% (inactive)	98.7% (inactive)	101% (inactive)	109% (inactive)
N#C/C(=C\c1ccc(Br)cc1)n1nnc2c(F)cccc21	1.57% (active)	-0.198% (active)	18.8% (inactive)	15% (inactive)	-19.5% (active)	4.26% (active)	-12.1% (active)	-37.5% (active)	-69.1% (active)	-3.74% (active)
CCCn1nc(C(=O)N2CCCCC2)c2c1CCC(N1CCC(c3ccncc3)CC1)C2 (stereo not given)	105% (inactive)	100% (inactive)	96.1% (inactive)	102% (inactive)	101% (inactive)	101% (inactive)	102% (inactive)	112% (inactive)	98.1% (inactive)	115% (inactive)
Nc1ccc(-c2ccc(N)c(Br)c2)cc1Br	29.3% (inactive)	32% (inactive)	29.8% (inactive)	52.4% (inactive)	45.6% (inactive)	57.4% (inactive)	45.8% (inactive)	33.5% (inactive)	40.3% (inactive)	58.4% (inactive)
Cc1ccc(-c2nc3nc(-c4ccc(Br)cc4)nc(N4CCCNCC4)c3o2)cc1	-84.5% (active)	-85.3% (active)	96.2% (inactive)	-47.3% (active)	-76.6% (active)	-52% (active)	92.6% (inactive)	101% (inactive)	-85.1% (active)	103% (inactive)
CCNC(=O)Oc1ccc(/C(=C(/C)Cc2ccc(OC)cc2)c2ccc(OCCN(CC)CC)cc2)cc1	2.84% (active)	-42.2% (active)	80.8% (inactive)	74.5% (inactive)	33.9% (inactive)	56.5% (inactive)	-97.1% (active)	-16.4% (active)	-75.2% (active)	-60% (active)
CC(C)=CCc1cc(O)c(O)c2oc3cc(O)cc(O)c3c(=O)c12	22.3% (inactive)	91.7% (inactive)	60.2% (inactive)	52.6% (inactive)	41% (inactive)	68.8% (inactive)	56.1% (inactive)	54% (inactive)	32.6% (inactive)	84.4% (inactive)
CN1CCN(c2ccc(/C=C/C(=O)c3ccc(O)cc3)cc2)CC1	91.1% (inactive)	100% (inactive)	85.6% (inactive)	99.6% (inactive)	86.7% (inactive)	93.1% (inactive)	94.1% (inactive)	92.7% (inactive)	95.4% (inactive)	98.8% (inactive)
CCN(CC)CCOc1ccc(/C(=C(\Cl)c2ccccc2)c2ccccc2)cc1	-1.24% (active) and 0.736% (active)	-46.7% (active) and 7.7% (active)	27.2% (inactive) and 31.5% (inactive)	52.4% (inactive) and 86.6% (inactive)	23.1% (inactive) and 72.8% (inactive)	49.1% (inactive) and 91.3% (inactive)	-97.4% (active) and -99.3% (active)	-54.2% (active) and 9.63% (active)	-42.7% (active) and 85.4% (inactive)	-28% (active) and -41.1% (active)
Cc1n(Cc2ccc3ccccc3c2)c(Cl)c(Cl)[n+]1Cc1ccc2ccccc2c1	92.5% (inactive)	19.2% (inactive)	-1.79% (active)	23.3% (inactive)	19.8% (inactive)	12.2% (inactive)	-79.4% (active)	-40.3% (active)	27.8% (inactive)	26.6% (inactive)
CCCCCCCCCCCCCCCCCCn1cc(COc2ccc(C=O)cc2)nn1	95.9% (inactive)	91.6% (inactive)	104% (inactive)	97.5% (inactive)	107% (inactive)	99% (inactive)	103% (inactive)	91.2% (inactive)	85.5% (inactive)	109% (inactive)
COc1ccc(/C=C/C(=O)c2cc3c(N)c(C(=O)Nc4ccccc4Cl)sc3nc2C)cc1	54.2% (inactive)	39.2% (inactive)	-6.43% (active)	44.7% (inactive)	31.7% (inactive)	59.2% (inactive)	-56.1% (active)	-1.92% (active)	48.2% (inactive)	42% (inactive)
CC(=O)c1c(C)nc2ccccc2c1/C=C/c1cccc(C)c1	31.3% (inactive)	18.5% (inactive)	60% (inactive)	74.1% (inactive)	49.8% (inactive)	65.8% (inactive)	54.3% (inactive)	47.8% (inactive)	42% (inactive)	75% (inactive)
COc1ccc(C2=C(CN)C(O)NC(=NCC(=O)c3ccc4ccccc4c3)N2)cc1 (stereo not given)	106% (inactive)	101% (inactive)	87.2% (inactive)	104% (inactive)	102% (inactive)	104% (inactive)	108% (inactive)	101% (inactive)	95.5% (inactive)	103% (inactive)
CCCN1C(=O)/C(=c2\sc3n(c2=O)C2C(NN=3)N(CC)C(=O)N2CC)c2ccccc21 (stereo not given)	12.5% (inactive)	3.33% (active)	17.2% (inactive)	27.7% (inactive)	17.6% (inactive)	32.9% (inactive)	14.3% (inactive)	24.7% (inactive)	17.1% (inactive)	48.1% (inactive)
COc1ccc(C2Nc3nc(SC)nc(N)c3N=C3c4ccccc4CCC32)cc1 (stereo not given)	75.9% (inactive)	69.9% (inactive)	92.5% (inactive)	104% (inactive)	95% (inactive)	54.7% (inactive)	80.2% (inactive)	85.3% (inactive)	89.9% (inactive)	103% (inactive)
Cc1nc(-n2[nH]c(=O)ccc2=O)sc1N=Nc1ccccc1	101% (inactive)	110% (inactive)	95.7% (inactive)	99.3% (inactive)	100% (inactive)	95.8% (inactive)	97.4% (inactive)	93.3% (inactive)	102% (inactive)	103% (inactive)
CCCCSc1ccc2nc(-c3ccc(OCCCN=C(N)N)cc3)cn2c1	92.7% (inactive)	53% (inactive)	22.5% (inactive)	24.5% (inactive)	13.1% (inactive)	54% (inactive)	52.8% (inactive)	52% (inactive)	61.3% (inactive)	38.3% (inactive)
C=C(CNCCc1ccc(O)cc1)[C@@H]1CC[C@]2(CO)CC[C@]3(C)[C@H](CC[C@@H]4[C@@]5(C)CCC(NCCc6ccc(O)cc6)C(C)(C)[C@@H]5CC[C@]43C)[C@@H]12 (stereo not given in full)	-86.9% (active)	-87.7% (active)	-87.3% (active)	-85.4% (active)	-88.4% (active)	-75.6% (active)	-93.5% (active)	-88% (active)	-86.3% (active)	-87.6% (active)
